Data reported in PubChem BioAssay (EPA / NIEHS).
Results filed as inconclusive are left out. The source made the active and inactive calls. Rule for the calls, unless noted: active = hit-call score of the fitted dose curve at least 0.9, where 1 is the maximum; inactive = score below 0.9.

What was measured:
[1] = ACEA_ER_80hr: ACEA Biosciences xCELLigence Real-Time Cell Analysis on Estrogen Receptor Agonism for Proliferation (AID 2282667; active = hit-call score of the fitted dose curve at least 0.9, where 1 is the maximum); conditions: T47D proliferation, impedance (xCELLigence), 80 h
Outline: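 Cell-growth kinetics were measured by impedance in T47D cells treated continuously with compound (top 100 uM final, 1:4 steps, 8 points). Activity at 80 h was scored as signal gain over the DMSO baseline.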

[2] = ATG_CRE_CIS: Attagene CIS-FACTORIAL HepG2 Assay for human cAMP Responsive Element (CRE) binding protein 3 (AID 2282926); conditions: HepG2 CRE cis-reporter, Attagene multiplexed mRNA; actives raise or lower the signal
Outline: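 We dosed HepG2 cells bearing multiple cis-promoter reporter units for 24 h and measured reporter mRNA by RT-PCR with capillary electrophoresis detection. Bidirectional concentration-response fitting used DMSO as negative control.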

[3] = target: CCAAT/enhancer-binding protein beta (Homo sapiens) (UniProt P17676); assay: ATG_C_EBP_CIS: Attagene CIS-FACTORIAL HepG2 Assay for human CCAAT/Enhancer Binding Protein (C/EBP) beta (AID 2282927); conditions: HepG2 Attagene cis-factorial transcription factor reporter; actives raise or lower the signal
Chain of CCAAT/enhancer-binding protein beta (Homo sapiens) (P17676 whole entry, looked up, the tested form may be a part): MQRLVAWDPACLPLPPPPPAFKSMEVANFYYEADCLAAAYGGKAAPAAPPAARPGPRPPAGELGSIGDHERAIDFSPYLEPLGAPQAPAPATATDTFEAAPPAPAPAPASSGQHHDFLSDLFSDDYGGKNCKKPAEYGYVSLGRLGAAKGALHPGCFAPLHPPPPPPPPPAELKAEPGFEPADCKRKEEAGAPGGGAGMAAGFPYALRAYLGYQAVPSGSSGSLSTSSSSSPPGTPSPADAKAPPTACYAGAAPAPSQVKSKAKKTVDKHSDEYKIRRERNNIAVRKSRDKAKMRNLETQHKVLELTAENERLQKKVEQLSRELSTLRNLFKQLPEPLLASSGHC
Outline: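 Chemical-treated HepG2 cells (24 h) bearing cis-regulated reporter constructs were processed for total RNA, then reverse transcription, PCR amplification, fluorescent primer extension and fragment analysis; gain- and loss-of-signal were fitted against DMSO.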

[4] = ATG_CMV_CIS: Attagene CIS-FACTORIAL HepG2 Assay for human CMV (Internal Marker) (AID 2282928); conditions: HepG2 CMV promoter reporter, transcription factor profiling; actives raise or lower the signal;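 note: endpoint acts as a background internal control marker rather than a target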
Outline: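 Cell system: HepG2, transiently transfected multiple reporter units under cis promoters. Exposure: 24 h. Detection: RT-PCR, FAM labeling, HpaI digestion, capillary electrophoresis. Analysis: bidirectional, DMSO baseline.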

[5] = ATG_DR4_LXR_CIS: Attagene CIS-FACTORIAL HepG2 Assay for human Liver X Receptor (LXR), DR4 submotif (AID 2282929); conditions: HepG2 Attagene DR4 cis-reporter, mRNA transcription; actives raise or lower the signal
Outline: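 Measures endogenous transcription factor activity via a DR4-driven reporter transcript in human HepG2 cells. Compounds incubated 24 h; mRNA quantified by RT-PCR and capillary electrophoresis, analysed as gain or loss of signal versus DMSO.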

[6] = target: Aryl hydrocarbon receptor (Homo sapiens) (UniProt P35869); assay: ATG_Ahr_CIS: Attagene CIS-FACTORIAL HepG2 Assay for human Aryl Hydrocarbon Receptor (Ahr) (AID 2282930); conditions: HepG2 AhR cis-factorial reporter transcription; actives raise or lower the signal
Chain of Aryl hydrocarbon receptor (Homo sapiens) (P35869 whole entry, looked up): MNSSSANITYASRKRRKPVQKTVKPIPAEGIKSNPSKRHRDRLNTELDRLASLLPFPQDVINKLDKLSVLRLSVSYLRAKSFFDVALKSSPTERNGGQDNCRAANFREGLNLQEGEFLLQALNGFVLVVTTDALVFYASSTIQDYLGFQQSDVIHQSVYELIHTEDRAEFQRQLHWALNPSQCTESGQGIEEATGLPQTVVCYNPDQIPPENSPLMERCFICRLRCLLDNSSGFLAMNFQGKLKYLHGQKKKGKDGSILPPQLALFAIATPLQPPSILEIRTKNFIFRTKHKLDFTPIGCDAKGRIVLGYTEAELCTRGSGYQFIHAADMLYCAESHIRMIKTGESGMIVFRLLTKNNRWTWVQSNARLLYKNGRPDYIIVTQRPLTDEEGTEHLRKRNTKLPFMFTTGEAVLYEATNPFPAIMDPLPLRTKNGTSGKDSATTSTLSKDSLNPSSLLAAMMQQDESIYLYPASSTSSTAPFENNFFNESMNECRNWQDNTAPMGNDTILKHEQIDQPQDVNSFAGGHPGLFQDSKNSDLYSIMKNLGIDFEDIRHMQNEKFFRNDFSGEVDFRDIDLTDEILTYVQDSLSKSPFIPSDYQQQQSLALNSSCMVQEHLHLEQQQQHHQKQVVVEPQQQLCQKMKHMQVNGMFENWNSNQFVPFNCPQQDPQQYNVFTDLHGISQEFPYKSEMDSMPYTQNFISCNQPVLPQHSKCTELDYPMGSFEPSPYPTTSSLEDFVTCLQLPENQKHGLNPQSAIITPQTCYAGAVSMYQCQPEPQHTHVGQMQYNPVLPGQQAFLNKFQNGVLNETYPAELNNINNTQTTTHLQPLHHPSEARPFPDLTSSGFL
Outline: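 Following 24 h of chemical dosing, transfected HepG2 liver cells with cis-driven reporter units were lysed for RNA; reporter mRNA was quantified via RT-PCR and capillary electrophoresis, and responses fitted bidirectionally from DMSO.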

[7] = ATG_AP_1_CIS: Attagene CIS-FACTORIAL HepG2 Assay for human Activator Protein 1 (AP-1) (AID 2282931); conditions: HepG2 Attagene cis-factorial AP-1 reporter mRNA; actives raise or lower the signal
Outline: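 Bidirectional concentration-response fitting against DMSO controls. Underlying signal: reporter mRNA from cis-promoter constructs in transiently transfected HepG2, measured after 24 h by RT-PCR and capillary electrophoresis.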

[8] = ATG_AP_2_CIS: Attagene CIS-FACTORIAL HepG2 Assay for human Activator Protein 2 (AP-2) (AID 2282932); conditions: HepG2 AP-2 cis-reporter, Attagene transcription factor profiling; actives raise or lower the signal
Outline: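 HepG2 cells were transiently transfected with multiple cis-promoter reporter transcription units and dosed for 24 h. Reporter mRNA was measured by RT-PCR with capillary electrophoresis fluorescence; bidirectional fits relative to DMSO baseline.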

[9] = ATG_BRE_CIS: Attagene CIS-FACTORIAL HepG2 Assay for human Bone Morphogenetic Protein (BMP) Response Element (BRE) (AID 2282933); conditions: HepG2 BMP response element reporter, Attagene transcription factor profiling; actives raise or lower the signal
Outline: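 Transient MRTU transfection of human HepG2 liver cells; 24 h compound treatment; total RNA isolated, reverse-transcribed, PCR-amplified, 6-FAM labelled, HpaI-cut, capillary electrophoresis. DMSO = negative control/baseline, bidirectional fit.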

[10] = target: Retinoic acid receptor alpha (Homo sapiens) (UniProt P10276); assay: ATG_DR5_RAR_CIS: Attagene CIS-FACTORIAL HepG2 Assay for human Retinoic Acid Receptor Alpha (RARE), DR5 submotif (AID 2282934); conditions: HepG2 Attagene cis-factorial RARE DR5 reporter, mRNA; actives raise or lower the signal
Chain of Retinoic acid receptor alpha (Homo sapiens) (P10276 whole entry, looked up): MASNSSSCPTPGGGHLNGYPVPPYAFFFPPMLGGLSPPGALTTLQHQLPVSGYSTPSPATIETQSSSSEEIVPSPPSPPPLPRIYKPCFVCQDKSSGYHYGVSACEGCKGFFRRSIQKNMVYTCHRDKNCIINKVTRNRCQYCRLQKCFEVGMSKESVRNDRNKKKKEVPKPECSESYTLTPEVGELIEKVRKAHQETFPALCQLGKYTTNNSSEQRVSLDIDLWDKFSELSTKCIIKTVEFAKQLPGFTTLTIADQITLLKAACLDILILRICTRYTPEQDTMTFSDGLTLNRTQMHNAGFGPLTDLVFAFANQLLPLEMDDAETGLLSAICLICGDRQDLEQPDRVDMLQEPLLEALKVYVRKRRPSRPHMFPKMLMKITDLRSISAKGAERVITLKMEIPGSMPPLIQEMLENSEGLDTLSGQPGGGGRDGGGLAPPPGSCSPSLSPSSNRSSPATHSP
Outline: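 Transfected HepG2 reporter cells are exposed to chemicals for 24 h. Then RNA is extracted and the DR5 element reporter transcript is measured by RT-PCR and capillary electrophoresis, with bidirectional curve fitting relative to DMSO.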

[11] = target: Transcription factor E2F1 (Homo sapiens) (UniProt Q01094); assay: ATG_E2F_CIS: Attagene CIS-FACTORIAL HepG2 Assay for human E2F Transcription Factor 1 (AID 2282935); conditions: HepG2 Attagene cis-reporter, E2F reporter RNA transcripts; actives raise or lower the signal
Chain of Transcription factor E2F1 (Homo sapiens) (Q01094 whole entry, looked up): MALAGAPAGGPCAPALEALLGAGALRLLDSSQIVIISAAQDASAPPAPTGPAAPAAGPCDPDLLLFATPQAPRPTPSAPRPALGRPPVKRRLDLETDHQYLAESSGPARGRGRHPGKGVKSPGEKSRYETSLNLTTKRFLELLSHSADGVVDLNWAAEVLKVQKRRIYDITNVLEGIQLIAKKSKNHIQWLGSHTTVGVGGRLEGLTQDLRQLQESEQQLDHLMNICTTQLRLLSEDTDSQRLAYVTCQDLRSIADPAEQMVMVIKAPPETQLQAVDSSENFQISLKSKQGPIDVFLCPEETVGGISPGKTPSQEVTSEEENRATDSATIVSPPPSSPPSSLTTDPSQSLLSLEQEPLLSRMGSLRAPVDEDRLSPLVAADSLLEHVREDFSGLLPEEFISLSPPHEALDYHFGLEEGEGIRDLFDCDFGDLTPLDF
Outline: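 HepG2 cells transiently transfected with multiplexed cis-element reporter units, dosed for 24 h. Reporter mRNA measured by RT-PCR, 6-FAM primer-extension labeling, HpaI digestion and capillary electrophoresis; bidirectional fit versus DMSO baseline.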

[12] = ATG_E_Box_CIS: Attagene CIS-FACTORIAL HepG2 Assay for human Enhancer Box (E-box) (AID 2282936); conditions: HepG2 E-box cis-reporter transcription, actives raise or lower the signal
Outline: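 HepG2 cells transiently transfected with multiplexed cis-element reporter units sensing endogenous transcription factor activity; 24 h compound exposure. Reporter mRNA measured by RT-PCR, 6-FAM primer extension, HpaI digestion and capillary electrophoresis; bidirectional fit versus DMSO.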

[13] = ATG_M_61_CIS: Attagene CIS-FACTORIAL HepG2 Assay for M61 Transcription Factor (Internal Marker) (AID 2282937); conditions: HepG2 Attagene CIS-FACTORIAL M61 internal marker reporter; actives raise or lower the signal
Outline: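 Fluorescence from labelled cDNA fragments, separated by capillary electrophoresis, quantifies reporter induction. HepG2 cells bearing transiently transfected cis-promoter MRTUs were incubated with test chemical for 24 h; DMSO defined baseline for gain/loss fitting.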

[14] = ATG_M_19_CIS: Attagene CIS-FACTORIAL HepG2 Assay for M19 Transcription Factor (Internal Marker) (AID 2282939); conditions: HepG2 Attagene CIS-FACTORIAL M19 internal marker reporter; actives raise or lower the signal
Outline: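 Transfect HepG2 with MRTU reporter library → dose chemical, 24 h → isolate total RNA, reverse-transcribe with oligo(dT) → PCR, 6-FAM label, HpaI cut (2 h, 37 C) → capillary electrophoresis. Bidirectional fit vs DMSO.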

[15] = ATG_ERE_CIS: Attagene CIS-FACTORIAL HepG2 Assay for Estrogen Response Element (ERE) (AID 2282940); conditions: HepG2 ERE cis-reporter, Attagene RNA transcript; actives raise or lower the signal
Outline: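 Transient MRTU transfection of human HepG2; cis-element promoters; 24 h dosing; total RNA → RT (oligo dT) → PCR → 6-FAM primer extension → HpaI digest → CE fluorescence. Bidirectional fit, DMSO baseline.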

[16] = ATG_Ets_CIS: Attagene CIS-FACTORIAL HepG2 Assay for human Erythroblast Transformation Specific (ETS) (AID 2282941); conditions: HepG2 ETS cis-reporter transcription, actives raise or lower the signal
Outline: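 After transient cis-reporter transfection, HepG2 cells receive test chemical for 24 h. Reporter mRNA levels, measured by RT-PCR and capillary electrophoresis fluorescence, are analysed bidirectionally relative to the DMSO baseline.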

[17] = target: Hepatocyte nuclear factor 3-beta (Homo sapiens) (UniProt Q9Y261); assay: ATG_FoxA2_CIS: Attagene CIS-FACTORIAL HepG2 Assay for human Forkhead box A2 (FOXA2) (AID 2282942); conditions: HepG2 cis-reporter transcription factor activity, 24 h; actives raise or lower the signal
Chain of Hepatocyte nuclear factor 3-beta (Homo sapiens) (Q9Y261 whole entry, looked up): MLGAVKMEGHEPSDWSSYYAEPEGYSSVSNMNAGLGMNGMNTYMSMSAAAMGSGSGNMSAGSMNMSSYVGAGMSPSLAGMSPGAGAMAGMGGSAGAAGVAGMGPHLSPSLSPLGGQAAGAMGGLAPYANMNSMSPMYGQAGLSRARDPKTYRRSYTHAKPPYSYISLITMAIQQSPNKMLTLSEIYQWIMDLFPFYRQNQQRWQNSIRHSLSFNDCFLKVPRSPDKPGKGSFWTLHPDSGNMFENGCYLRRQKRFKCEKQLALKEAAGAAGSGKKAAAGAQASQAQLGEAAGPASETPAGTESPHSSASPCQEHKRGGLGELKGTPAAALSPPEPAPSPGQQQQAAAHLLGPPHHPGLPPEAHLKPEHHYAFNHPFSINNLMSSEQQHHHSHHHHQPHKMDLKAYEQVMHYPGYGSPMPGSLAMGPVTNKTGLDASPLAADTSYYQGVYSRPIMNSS
Outline: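 In transiently transfected human HepG2 cells, promoter-driven reporter mRNA levels after 24 h chemical exposure are determined via RT-PCR with capillary electrophoresis. DMSO serves as baseline for bidirectional fitting.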

[18] = ATG_FoxO_CIS: Attagene CIS-FACTORIAL HepG2 Assay for human Forkhead box O (FoxO) (AID 2282943); conditions: HepG2 Attagene cis-reporter, FoxO element, mRNA; actives raise or lower the signal
Outline: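 24 h chemical exposure, HepG2 with transient cis-MRTU transfection. RNA extraction, oligo(dT) RT, reporter-specific PCR, primer-extension labelling, HpaI digestion, CE fragment analysis; bidirectional fit, DMSO baseline.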

[19] = ATG_GATA_CIS: Attagene CIS-FACTORIAL HepG2 Assay for human GATA Binding Protein (AID 2282944); conditions: HepG2 GATA cis-element reporter, Attagene multiplex mRNA; actives raise or lower the signal
Outline: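 Transient MRTU transfection, HepG2, 24 h compound exposure. Total RNA → oligo(dT) RT → PCR → 6-FAM primer extension → HpaI cut → CE. Bidirectional fit vs DMSO.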

[20] = ATG_EGR_CIS: Attagene CIS-FACTORIAL HepG2 Assay for human Early Growth Response 1 (EGR1) (AID 2282938); conditions: HepG2 Attagene CIS-FACTORIAL EGR reporter mRNA; actives raise or lower the signal
Outline: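 Cell-based multiplex transcription assay: HepG2 carrying transfected cis-element reporter units, 24 h chemical treatment. Fluorescence from capillary electrophoresis of RT-PCR products gives mRNA levels; fitting is bidirectional relative to DMSO.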

Measured: AC50

CN(C)c1ccc2nc3ccc(=[N+](C)C)cc-3sc2c1
active: [4] 1.69 µM | [6] 5.2 µM | [7] 19.8 µM | [9] 12.2 µM | [12] 16.7 µM
not listed: [20]
inactive: all other assays above

CC(=O)c1ccccc1O
inactive: all assays above

CCOC(=O)CC(=O)c1ccccc1
not listed: [18]
inactive: all other assays above

CCCCOC(=O)C(C)CC (stereo not drawn)
inactive: all assays above

Cc1c(Cl)cccc1Cl
inactive: all assays above

CCCCCCCCCCCCCCCCCCOS(=O)(=O)O
active: [1] 10.5 µM | [4] 11.1 µM | [7] 20.3 µM | [8] 57.3 µM | [13] 54.7 µM | [14] 52.5 µM | [15] 26.8 µM | [17] 56.7 µM
inactive: all other assays above

COC(Cc1ccccc1)OC
inactive: all assays above
